Measured values reported in PubChem BioAssay AID2642 (Johns Hopkins Ion Channel Center, 2010).
The campaign covered roughly 310,000 compounds. About 3,900 (1.3%) were called active.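 Rule for the calls: active = compounds whose thallium flux B-score, printed positive for inhibition, exceeds three library SD while starting fluorescence stays within three; inactive = the rest.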 Shown is part of a subset that was picked to be rich in actives.

Molecular target: Potassium voltage-gated channel subfamily KQT member 1 (Homo sapiens) (UniProt P51787)
Assay: KCNQ1 potassium current blockers – cell-based, thallium flux, high-throughput, primary screen (AID 2642);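 note: channel opened by potassium depolarization with thallium stimulus after 20 min compound exposure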
Conditions: CHO-K1 KCNQ1, FluxOR thallium flux fluorescence, at 10 µM; active compounds read high

Chain of Potassium voltage-gated channel subfamily KQT member 1 (Homo sapiens) (P51787 whole entry, looked up): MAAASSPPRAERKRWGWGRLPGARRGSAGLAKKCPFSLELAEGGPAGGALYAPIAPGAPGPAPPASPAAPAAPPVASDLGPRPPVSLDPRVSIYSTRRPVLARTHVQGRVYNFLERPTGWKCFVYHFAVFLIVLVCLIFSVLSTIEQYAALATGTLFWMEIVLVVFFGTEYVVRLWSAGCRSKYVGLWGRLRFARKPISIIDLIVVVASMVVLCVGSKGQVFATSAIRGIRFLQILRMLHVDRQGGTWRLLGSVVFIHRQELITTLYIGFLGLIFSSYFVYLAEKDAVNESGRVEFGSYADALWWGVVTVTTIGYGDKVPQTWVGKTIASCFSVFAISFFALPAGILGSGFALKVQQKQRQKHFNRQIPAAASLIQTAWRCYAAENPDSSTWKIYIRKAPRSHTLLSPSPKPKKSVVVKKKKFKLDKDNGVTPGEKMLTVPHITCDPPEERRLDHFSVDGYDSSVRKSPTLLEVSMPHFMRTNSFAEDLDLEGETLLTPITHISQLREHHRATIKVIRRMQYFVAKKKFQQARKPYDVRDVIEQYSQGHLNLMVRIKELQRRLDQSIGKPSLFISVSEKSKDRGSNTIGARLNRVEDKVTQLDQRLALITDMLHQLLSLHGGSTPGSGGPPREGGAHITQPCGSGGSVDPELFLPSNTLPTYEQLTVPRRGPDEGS

| Structure (SMILES) | B-score |
| --- | --- |
| CCCn1c(C)cc(/C=C(\C#N)C(=O)OCC(=O)N(C)c2c(N)n(Cc3ccccc3)c(=O)[nH]c2=O)c1C | inactive |
| O=C(Nc1nnc(S(=O)(=O)N2CCCCCC2)s1)c1cccc(Br)c1 | 7 (active) |
| COc1c(N2CCN(C(=S)Nc3ccccc3F)C(C)C2)c(F)cc2c(=O)c(C(=O)O)cn(C3CC3)c12 (stereo not given) | inactive |
| CN1CCc2ccccc2C1Cc1ccccc1NC(=O)c1sc2ccccc2c1Cl (stereo not given) | inactive |
| CC1=NN(C(C)C)C(=O)C1 | inactive |
| CC(C)CN(Cc1c(O)ccc2c(=O)c(-c3ccccc3)coc12)CC(C)C | inactive |
| CN1CCN(NC(=O)Nc2ccc(Br)cc2)CC1 | inactive |
| Cc1ccc(SCC(=O)NC(=O)NCc2ccco2)c(C)c1 | inactive |
| CCc1noc(C)c1C(=O)Nc1nc2ccc(OC)cc2s1 | inactive |
| COc1ccc(C2CC(c3cccs3)=NN2c2ccccc2)cc1 (stereo not given) | inactive |
| CCc1nnc(NC(=O)CSc2nnc(-c3ccncc3)n2Cc2ccccc2)s1 | inactive |
| CC(C)CCN1C(=O)c2ccc(C(=O)Nc3cccc(S(N)(=O)=O)c3)cc2C1=O | inactive |
| CCN(CC)CCN(C(=O)c1ccc(N2C(=O)CCC2=O)cc1)c1nc2cc3c(cc2s1)OCO3 | inactive |
| Cc1cccc(CSc2nnc(NC(=O)CSc3nnc(C)s3)s2)c1 | inactive |
| Cc1cccc(C(=O)Nc2nnc(S(=O)(=O)N3CCCCCC3)s2)c1 | inactive |
| Cc1cccc(NC(=O)c2cc([N+](=O)[O-])ccc2N2CCN(C)CC2)c1 | inactive |
| COc1ccc(N2CCN(C(=O)Cn3cnc4sc(C)c(S(=O)(=O)N5CCOCC5)c4c3=O)CC2)cc1 | inactive |
| Cc1cc(-c2ccc(C)c(S(=O)(=O)Nc3ccc(S(N)(=O)=O)cc3)c2)on1 | inactive |
| CNC(=O)c1ccsc1NC(=O)c1ccc(S(=O)(=O)N2CCc3ccccc32)cc1 | 7 (active) |
| COc1cc(/C=C(\C#N)c2nc3c(s2)CC(C)CC3)ccc1O (stereo not given) | inactive |
| CCOC(=O)c1c(NC(=O)CSc2cn(CC)c3ccccc23)sc2c1CCC2 | inactive |
| CN(c1cccc(NC(=O)Nc2ccc(Cl)cc2)c1)S(C)(=O)=O | 10 (active) |
| COc1ccc(S(=O)(=O)N2CCCCCC2)cc1C(=O)OCC(=O)Nc1cc(C)on1 | inactive |
| O=S(=O)(c1ccc(Cl)cc1)c1nc(-c2ccco2)oc1N1CCCCC1 | inactive |
| Cc1ccc(NC(=O)CC(=O)Nc2ccc(C)cc2)cc1 | inactive |
| Cc1ccc(C(=O)c2c(NC(=O)c3ccccc3)sc(C)c2C)cc1 | 6 (active) |
| CC(=O)N1CCCc2cc(S(=O)(=O)N3CCCC(C(=O)N4CCN(c5cccc(Cl)c5)CC4)C3)ccc21 (stereo not given) | 8 (active) |

| Structure (SMILES) | B-score |
| --- | --- |
| CC(=N\NC(=O)c1cc(Br)ccc1O)/C(=N/O)C(=O)Nc1ccccc1 | 9 (active) |
| O=C(NC(Nc1nc2ccc([N+](=O)[O-])cc2s1)(C(F)(F)F)C(F)(F)F)c1ccccc1 | 8 (active) |
| COc1cccc(N(CC(=O)Nc2cccc(N(C)S(C)(=O)=O)c2)S(C)(=O)=O)c1 | inactive |
| CCc1cc(C(c2ccccc2OC)N2CCOCC2)c(NC(=O)c2ccccc2)s1 (stereo not given) | 7 (active) |
| CCOc1ccc(CN2CCCN(C)CC2)cc1 | inactive |
| Cc1cccc(NC(=O)c2ccc3c(=O)n(CC4CCCO4)c(=S)[nH]c3c2)c1 (stereo not given) | inactive |
| CCOC(=O)c1cnc(-n2nc(C)cc2C)nc1NNc1cc(C)nc(-c2ccccc2)n1 | inactive |
| Cc1cc([N+](=O)[O-])ccc1NC1CCCC1 | inactive |
| CC1CN(C(=S)Nc2ccc(Br)cc2Cl)CC(C)O1 (stereo not given) | inactive |
| Cn1nc(-c2ccc(Cl)cc2)c2cc(C(=O)NCc3ccco3)sc21 | 6 (active) |
| CCOC(=O)c1[nH]ncc1CN1CCCC(C(=O)c2ccc(OC)cc2C)C1 (stereo not given) | inactive |
| O=C1CCC(=O)N1c1ccc(NCCc2ccccc2F)c([N+](=O)[O-])c1 | inactive |
| CC(C)[C@H](NC(=O)N1CCn2c1nc1ccccc12)C(=O)NCCc1ccccc1 | inactive |
| CC(=O)N1c2ccc(S(=O)(=O)N3CCCC(C(=O)Nc4cccc(Cl)c4)C3)cc2CC1C (stereo not given) | inactive |
| O=C(NCc1ccccc1Cl)C1CCN(S(=O)(=O)c2cccc3nonc23)CC1 | inactive |
| Cn1nccc1CNC(=O)c1ccnn1C | inactive |
| Cc1ccc(OC(=O)c2cncc(Br)c2)c(C)c1 | inactive |
| O=C(CN1CCCCCC1)NCCN1C(=O)S/C(=C\c2ccccc2Cl)C1=O | inactive |
| COc1cccc(OCC(O)CNC(=O)c2oc3c(C)c(C)ccc3c2C)c1 (stereo not given) | inactive |
| Cc1nnc(-c2ccc(Oc3ccc(C)c(C)c3)c([N+](=O)[O-])c2)o1 | inactive |
| O=C(Nc1ccc2ccccc2c1)Nc1ccc2snnc2c1 | 8 (active) |
| Cc1cc(Cl)ccc1OCCCC(=O)Nc1cccc(-n2cnnn2)c1 | inactive |
| CS(=O)(=O)N(CC(=O)Nc1ccc(F)cc1)C1CCCCC1 | inactive |
| C=CCN1CN(S(=O)(=O)c2ccc(OC)cc2)c2nc3ccccc3nc21 | inactive |
| CCN(CC)CCN(C(=O)c1cc(Cl)sc1Cl)c1nc2cc3c(cc2s1)OCO3 | 7 (active) |
| O=C(NN1CCOCC1)c1cccc(F)c1 | inactive |
| CCc1cccc(NC(=O)C2CCCN(S(=O)(=O)c3ccc4[nH]c(=O)ccc4c3)C2)c1 (stereo not given) | inactive |

| Structure (SMILES) | B-score |
| --- | --- |
| COc1cccc(NC(=O)CN(C)C(=O)CSCc2nc3scc(-c4cccs4)c3c(=O)[nH]2)c1 | inactive |
| CCN1CCN(CCNC(=O)c2ccc(/C=C3/Sc4ccccc4N(Cc4cccc(C)c4)C3=O)cc2)CC1 | 13 (active) |
| CCCC(C)C(=O)Nc1ccc(NC(C)=O)cc1 (stereo not given) | inactive |
| CCCc1cc(=O)[nH]c(SCC(=O)Nc2sc3c(c2C#N)CCCC3)n1 | inactive |
| CCS(=O)(=O)C1=NSC2=NC(=O)/C(=C\c3ccc(OS(=O)(=O)c4ccccc4)cc3)C(=N)N21 | inactive |
| CCc1nc2nc(C)c(NS(=O)(=O)c3ccc4c(c3)CCCC4)c(=O)n2[nH]1 | inactive |
| C=CCOC(=O)C1=C(C)OC(N)=C(C#N)C1c1ccc(F)cc1 (stereo not given) | inactive |
| CN(CCOc1ccc(Br)cc1)CC(=O)Nc1cccc(S(=O)(=O)NC2=NCCC2)c1 | inactive |
| COc1ccc(NC(=O)c2sc3nc(C)nc(N4CCN(c5ccccn5)CC4)c3c2C)c(OC)c1 | inactive |
| Cc1ccccc1C(=O)NCC(c1ccco1)N1CCc2ccccc21 (stereo not given) | inactive |
| C=CCn1c(-c2sc(-c3ccccc3)nc2C)n[nH]c1=S | inactive |
| CCCN1CNC(=S)N(CCc2ccccc2)C1 | inactive |
| O=C(Nc1cccc(F)c1)NC1CCCCCCC1 | inactive |
| CCOC(=O)c1sc(NC(=O)CSc2ncccn2)c(C#N)c1C | inactive |
| COc1cccc(-c2cnc(OC(C)(C)C)nc2OC(C)(C)C)c1 | 8 (active) |
| N#Cc1c(Cl)nc(-c2cccnc2)nc1-c1ccccc1 | inactive |
| COc1cccc(/C=N/Nc2ncc(C(F)(F)F)cc2Cl)c1O | inactive |
| CCc1ccccc1NC(=O)c1ccc2snnc2c1 | inactive |
| Cc1cc(C(=O)NC2CCCc3c2cnn3-c2cccc(C)c2C)c(C)o1 (stereo not given) | inactive |
| COC(=O)c1ccc(NC(=O)Nc2ccc(C)cc2)cc1 | 7 (active) |
| CC(C)CC(=O)N1CCN(Cc2ccccc2Br)CC1 | inactive |
| Cc1ccccc1NC(=O)CSc1ccc2nnc(-c3ccccn3)n2n1 | inactive |
| Cc1ccc(S(=O)(=O)N2CCN(C)CC2)cc1 | inactive |
| COc1ccc(NC(=O)CN2C(=O)COc3ccc(S(=O)(=O)N4CCOCC4)cc32)c(OC)c1 | inactive |
| NS(=O)(=O)c1ccc(NC(=S)Nc2ccc(Br)c(Cl)c2)cc1 | 8 (active) |
| O=C(CCC1CCCCC1)Nc1cc(C(F)(F)F)ccc1N1CCOCC1 | inactive |
| COc1cc(/C=C2\CCCc3c2nc2ccccc2c3C(=O)O)cc(Cl)c1O | inactive |

| Structure (SMILES) | B-score |
| --- | --- |
| CCOC(=O)N1CCN(C(=O)C2CCN(c3ncnc4c3sc3cccc(F)c34)CC2)CC1 | 6 (active) |
| COCn1c(C(O)c2ccccc2)cc2ccccc21 (stereo not given) | inactive |
| Cc1cccc(N2CCN(C(=O)c3cccc(N4C(=O)C5C6C=CC(C6)C5C4=O)c3)CC2)c1C (stereo not given) | inactive |
| C=CCn1c(-c2ccccc2OCC)n[nH]c1=S | 6 (active) |
| COc1cccc(/C=N/NC(=O)c2[nH]nc3c2CCc2ccccc2-3)c1O | inactive |
| C/C(N)=C(/C#N)C(=O)COC(=O)C1CCN(C(=O)c2ccc(Cl)cc2)CC1 | inactive |
| Cc1cccc(OCC(=O)Nc2ccc(NC(=O)c3ccco3)c(C)c2)c1 | inactive |
| CC(C)c1ccccc1OCC(O)CN(CC(O)COc1cccc2ccccc12)C(C)C (stereo not given) | 6 (active) |
| CCOC(=O)CSC1=C(C#N)C(c2sccc2C)CC(=O)N1 (stereo not given) | inactive |
| CCc1cc(=O)oc2cc(C)cc(OCC(=O)N3CCC[C@@H]3C(=O)O)c12 | inactive |
| Cc1cccc(NC(=S)Nc2ccc(Cl)c(Cl)c2)c1 | 7 (active) |
| Clc1ccccc1CSc1nnc(-c2ccco2)c(-c2ccco2)n1 | 11 (active) |
| COc1cccc(C(O)c2nc3ccccc3n2C)c1 (stereo not given) | inactive |
| CCc1ccc(NC(=O)COC(=O)c2cccs2)cc1 | inactive |
| O=C(O)Cc1ccc(NC(=O)Nc2cccc3ccccc23)cc1 | inactive |
| CCCCCCCC[n+]1cccc(C(=O)N2c3c(nc(N)[nH]c3=O)NC(C)C2C)c1 (stereo not given) | inactive |
| Cc1ccc(NC(=O)Nc2cccnc2)cc1 | inactive |
| O=C(Nc1ccc(Cl)c(Cl)c1)N1CC=C(c2ccccc2)CC1 | 11 (active) |
| COC(=O)c1ccc(CN2CCCC(C(=O)Nc3cccc(-n4cnnn4)c3)C2)cc1 (stereo not given) | inactive |
| CC(C)CCNC(=O)Cn1c(=O)oc2cc(S(=O)(=O)N3CC(C)CC(C)C3)ccc21 (stereo not given) | inactive |
| O=C(CNCCC1=CCCCC1)Nc1ccccc1N1CCCCCC1 | 12 (active) |
| CNC(=O)C1CC(=O)N(Cc2ccc3c(c2)OCO3)C(=Nc2ccc(F)cc2)S1 (stereo not given) | inactive |
| S=C(Nc1cccc(Cl)c1)Nc1ccc2c(c1)OCCO2 | 8 (active) |
| CC(=O)Nc1ccc(S(=O)(=O)N(C)c2ccc(OCC(=O)OCC(=O)N3CCCCC3)cc2)cc1 | inactive |
